Records with an inconclusive call do not appear. A number with no mark means an inactive call. Active and inactive are the calls of the source. Calls follow the shape of the dose curve; as a rule, active = well fitted curve in the direction sought with a large enough effect; inconclusive = small, poorly fitted or top-dose-only effect, or another doubt; inactive = no such curve, though single readings can be large; an effect the other way counts as inactive or inconclusive.

The values below come from PubChem BioAssay (NCATS).

The target of assay [1] is Rap guanine nucleotide exchange factor 3 (Homo sapiens) (UniProt O95398). Description: Confirmatory qHTS for antagonist of cAMP-regulated guanine nucleotide exchange factor 3 (EPAC1) (AID 1645880). Also: nearly all actives have a fitted effect of over 55% in size. Also: potency is read from the fitted curve at half-maximal effect. The gist of the method:
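Nucleotide exchange uses 100 nM EPAC1, 250 nM RAP1B-BODIPY-GDP and 50 uM GDP, with compounds in a concentration-titration series. After 5 min at room temperature, fluorescence (480 nm ex/540 nm em) is read every 5 min for 30 min. Data are normalized to control ATA and DMSO.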

Assay [2] has the same target. Description: Confirmatory qHTS for agonist of cAMP-regulated guanine nucleotide exchange factor 3 (EPAC1) (AID 1645881).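 Also: EPAC1 catalysed release of BODIPY-GDP from Rap1B seen as fluorescence loss; 100% = effect of cAMP agonist control; nearly all actives have a fitted effect of over 75% in size.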 Background: In qHTS, concentration-response curves come from the screen itself.
The target in assay [3] is Rap guanine nucleotide exchange factor 4 (Homo sapiens) (UniProt Q8WZA2). Description: Confirmatory qHTS for agonist of cAMP-regulated guanine nucleotide exchange factor 4 (EPAC2) (AID 1645884).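 Also: nucleotide exchange releases bodipy-GDP from Rap1 and this lowers its fluorescence; % is scaled to controls: 0 for no effect and ±100 for the full control effect; nearly all actives have a fitted effect of over 65% in size.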
Assay [4] shares this target. Description: Confirmatory qHTS for antagonist of cAMP-regulated guanine nucleotide exchange factor 4 (EPAC2) (AID 1645885). Also: nearly all actives have a fitted effect of over 25% in size. Also: potency is read from the fitted curve at half-maximal effect. As to activity change, negative = inhibition: % is scaled to controls: 0 for no effect and ±100 for the full control effect.
For assay [5], the target named is Rap guanine nucleotide exchange factor 3 (Homo sapiens) (UniProt O95398). Description: Counterscreen qHTS for antagonist of cAMP-regulated guanine nucleotide exchange factor 3 (EPAC1) (AID 1645888). Also: % of control where 0% means no effect. The gist of the method: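 Measured: fluorescence of BODIPY-GDP bound to Rap1B, which falls as exchange proceeds. Conditions include 50 uM competing GDP, 5 and 30 min reads, and a later cAMP challenge for antagonist detection.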
For orientation: The purpose of a counterscreen is to sort out artefacts and off-target activity.

Chain of Rap guanine nucleotide exchange factor 3 (Homo sapiens) (O95398 whole entry, looked up): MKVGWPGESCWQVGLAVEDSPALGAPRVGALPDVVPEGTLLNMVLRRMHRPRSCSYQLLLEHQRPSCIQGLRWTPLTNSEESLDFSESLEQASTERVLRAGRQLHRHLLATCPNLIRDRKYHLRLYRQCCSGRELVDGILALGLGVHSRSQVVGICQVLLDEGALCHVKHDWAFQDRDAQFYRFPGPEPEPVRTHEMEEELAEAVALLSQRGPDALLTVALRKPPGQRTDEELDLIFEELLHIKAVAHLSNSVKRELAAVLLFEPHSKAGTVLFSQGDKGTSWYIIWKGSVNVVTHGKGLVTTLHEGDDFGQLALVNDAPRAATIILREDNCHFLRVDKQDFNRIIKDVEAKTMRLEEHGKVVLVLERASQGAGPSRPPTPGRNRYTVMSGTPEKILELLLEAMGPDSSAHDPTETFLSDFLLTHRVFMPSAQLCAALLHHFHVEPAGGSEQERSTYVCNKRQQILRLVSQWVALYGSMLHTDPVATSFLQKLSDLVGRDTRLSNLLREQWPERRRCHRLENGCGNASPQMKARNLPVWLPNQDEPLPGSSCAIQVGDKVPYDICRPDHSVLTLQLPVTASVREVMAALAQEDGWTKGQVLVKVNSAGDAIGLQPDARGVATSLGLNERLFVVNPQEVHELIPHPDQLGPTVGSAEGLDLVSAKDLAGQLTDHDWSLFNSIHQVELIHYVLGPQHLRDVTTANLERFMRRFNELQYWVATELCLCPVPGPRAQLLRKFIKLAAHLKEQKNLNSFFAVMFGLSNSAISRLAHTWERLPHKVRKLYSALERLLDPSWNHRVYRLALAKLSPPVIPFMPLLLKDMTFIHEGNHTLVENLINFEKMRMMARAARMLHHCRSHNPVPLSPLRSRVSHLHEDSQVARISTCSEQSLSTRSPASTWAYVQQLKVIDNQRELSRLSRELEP
Chain of Rap guanine nucleotide exchange factor 4 (Homo sapiens) (Q8WZA2 whole entry, looked up): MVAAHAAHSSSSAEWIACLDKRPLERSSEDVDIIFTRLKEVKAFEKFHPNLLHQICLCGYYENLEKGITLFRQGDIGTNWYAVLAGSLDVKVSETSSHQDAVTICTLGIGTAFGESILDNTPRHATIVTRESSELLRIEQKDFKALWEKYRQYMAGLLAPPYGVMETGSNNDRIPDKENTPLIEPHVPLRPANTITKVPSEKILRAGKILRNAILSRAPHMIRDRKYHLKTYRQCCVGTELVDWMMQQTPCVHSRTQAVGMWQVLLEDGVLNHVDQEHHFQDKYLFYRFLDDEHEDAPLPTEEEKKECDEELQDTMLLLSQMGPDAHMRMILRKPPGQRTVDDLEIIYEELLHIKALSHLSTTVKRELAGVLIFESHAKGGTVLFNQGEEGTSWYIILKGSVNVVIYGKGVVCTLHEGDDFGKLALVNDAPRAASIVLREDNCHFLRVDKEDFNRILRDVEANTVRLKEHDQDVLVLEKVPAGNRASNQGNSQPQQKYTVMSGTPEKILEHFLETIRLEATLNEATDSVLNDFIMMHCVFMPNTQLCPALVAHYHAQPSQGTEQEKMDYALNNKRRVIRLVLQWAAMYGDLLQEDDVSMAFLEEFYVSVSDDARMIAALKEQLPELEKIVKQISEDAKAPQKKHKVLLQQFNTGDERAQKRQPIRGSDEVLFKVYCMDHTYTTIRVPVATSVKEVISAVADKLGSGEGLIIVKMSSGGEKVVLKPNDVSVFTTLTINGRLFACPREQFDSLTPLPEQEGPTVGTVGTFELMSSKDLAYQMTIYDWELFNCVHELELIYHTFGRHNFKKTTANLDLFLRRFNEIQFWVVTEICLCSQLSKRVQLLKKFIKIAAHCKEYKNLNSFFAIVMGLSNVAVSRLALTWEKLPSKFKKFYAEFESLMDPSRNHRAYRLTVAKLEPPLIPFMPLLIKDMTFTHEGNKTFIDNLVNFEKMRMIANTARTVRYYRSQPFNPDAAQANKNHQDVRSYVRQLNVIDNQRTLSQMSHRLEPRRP

In the case of `Cc1cccc(N=C2NC(=O)/C(=C/C=C/c3ccco3)S2)c1C`, the Potency in assay [1] was 9.53 µM (active). The Potency entry in assay [2], in assay [3], in assay [4] and in assay [5] was “inactive” throughout.
For `CCCN1C(=O)c2ccccc2NC1c1ccc(OC)cc1OC` (stereo not given), the Potency result in assay [1], in assay [2], in assay [3], in assay [4] and in assay [5] was “inactive” in each case.
In the case of `CN1OC[C@@H]2CN(C(=O)CCc3ccccc3)[C@H](c3cccc(-c4ccc(C#N)cc4)c3)C[C@@H]21`, the Potency result in assay [1], in assay [2], in assay [3], in assay [4] and in assay [5] was “inactive” each time.
For the molecule `COc1cc(/C=C(/C#N)c2nc(-c3cc4ccccc4oc3=O)cs2)ccc1O`, the Potency entry in assay [1], in assay [2], in assay [3] and in assay [5] was “inactive” each time. Moreover, the outcome in assay [4] was “inactive [at 12.7 µM]”.
As for `CCC1CCCCN1CCCNC(=O)c1csc2c1CCCCC2` (stereo not given), the Potency result in assay [1], in assay [2], in assay [3], in assay [4] and in assay [5] was “inactive” throughout.
On to `CSc1ccccc1NC(=O)COc1ccccc1C`, for which the Potency result in assay [1], in assay [2] and in assay [4] was “inactive” each time. For the same molecule, in assay [3], the activation was 11.3% [at 17.1 µM, percent relative to cAMP agonist control]. For the same molecule, in assay [5], the activity change, negative = inhibition is -1.84% [at 30.8 µM].
On to `Cc1ccc(C(=O)OCC(=O)Nc2sccc2C(N)=O)cc1NC(=O)c1ccco1`, for which the Potency in assay [1] is 26.9 µM (active). Further, the Potency entry in assay [2], in assay [3], in assay [4] and in assay [5] was “inactive” in each case.
Consider `CC(=Cc1ccccc1)C=C1SC(=S)N(CCCC(=O)Nc2ccc(C(=O)O)c(O)c2)C1=O`, for which, in assay [1], the Potency was 37.9 µM (active). The Potency entry in assay [2], in assay [3], in assay [4] and in assay [5] was “inactive” each time.
Regarding `O=C1NN(c2ccccc2)C(=O)/C1=C\c1ccc(-c2cc([N+](=O)[O-])ccc2O)o1`, the values for the Potency in assay [1] and in assay [4] were 37.9 µM (active) and 60.1 µM (active), respectively. For the same molecule, the Potency entry in assay [2], in assay [3] and in assay [5] was “inactive” in each case.
For `Cc1ccc(NC(=O)C2CCCN2S(=O)(=O)c2cccc3nsnc23)c(Br)c1` (stereo not given), the Potency entry in assay [1], in assay [2], in assay [3] and in assay [5] was “inactive” throughout. Further, the outcome in assay [4] is “inactive [at 12.7 µM]”.
Consider `Cc1cc(-c2ccc(Br)s2)nc(-n2cccc2)n1`, for which the Potency entry in assay [1], in assay [2], in assay [3], in assay [4] and in assay [5] was “inactive” throughout.
For the molecule `CN(C)c1nc(Oc2ccc(=O)[nH]n2)nc(N2CCOCC2)n1`, the Potency entry in assay [1], in assay [2], in assay [3], in assay [4] and in assay [5] was “inactive” in each case.
Consider `O=C(CCSc1nc2ccccc2o1)N1CCOCC1`, for which the Potency entry in assay [1], in assay [2] and in assay [4] was “inactive” in each case. Further, in assay [3], the activation is 0.888% [at 17.1 µM, percent relative to cAMP agonist control]. For the same molecule, the activity change, negative = inhibition in assay [5] is -23.1% [at 30.8 µM].
Take `CN(c1ccccc1)S(=O)(=O)c1cccc(Cl)c1Cl`: the Potency entry in assay [1], in assay [2], in assay [3], in assay [4] and in assay [5] was “inactive” in each case.
On to `Cc1cc(C)cc(-c2nnc(SCc3ccc(C(=O)O)cc3)o2)c1`, for which the Potency result in assay [1], in assay [2] and in assay [4] was “inactive” each time. In addition, in assay [3], the activation was 0% [at 17.1 µM, percent relative to cAMP agonist control]. Further, in assay [5], the activity change, negative = inhibition was -19.9% [at 30.8 µM].
Regarding `CCOC(=O)c1c(C)[nH]c(CCC(=O)NCc2cccc(OC)c2)c1C`, the Potency entry in assay [1], in assay [2], in assay [3], in assay [4] and in assay [5] was “inactive” in each case.
Consider `Clc1cccc(Cl)c1C1Nc2cccc3cccc(c23)N1`, for which the Potency entry in assay [1], in assay [2], in assay [3], in assay [4] and in assay [5] was “inactive” in each case.
As for `CCN(CC)S(=O)(=O)c1c(Br)cc(C)cc1Br`, the Potency entry in assay [1] and in assay [2] was “inactive” throughout. Also, in assay [3], the activation was 0.523% [at 17.1 µM, percent relative to cAMP agonist control]. The Potency in assay [4] was 3.79 µM (active). In addition, in assay [5], the activity change, negative = inhibition is -9.59% [at 30.8 µM].
As to `CC1CC(C)CN(C(=O)COC(=O)CNC(=O)C23CC4CC(CC(C4)C2)C3)C1` (stereo not given), the Potency entry in assay [1], in assay [2], in assay [3], in assay [4] and in assay [5] was “inactive” in each case.
As for `COC(=O)c1ccccc1NC(=O)CN1C(=O)COc2ccccc21`, the Potency result in assay [1], in assay [2], in assay [3] and in assay [5] was “inactive” in each case. The outcome in assay [4] was “inactive [at 12.7 µM]”.
In the case of `CN(C)S(=O)(=O)c1cccc(-c2nn(-c3ccccc3)cc2/C=C2\SC(=S)NC2=O)c1`, the Potency in assay [1] is 21.3 µM (active); in assay [4], 42.6 µM (active). Besides, the Potency entry in assay [2], in assay [3] and in assay [5] was “inactive” each time.
`Cc1ccc(S(=O)(=O)N2CCC(C(=O)Nc3ccccc3N3CCCCC3)CC2)cc1C`: the Potency result in assay [1], in assay [2], in assay [3], in assay [4] and in assay [5] was “inactive” in each case.
As to `CC1Cc2nc(SCC(=O)OCc3ccccc3)n(C)c(=O)c2S1` (stereo not given), the Potency entry in assay [1], in assay [2] and in assay [4] was “inactive” throughout. Besides, the activation in assay [3] is 3.71% [at 17.1 µM, percent relative to cAMP agonist control]. Moreover, the activity change, negative = inhibition in assay [5] is 9.81% [at 30.8 µM].
With `CCN(CC)c1ccc(Nc2nc(-c3cccnc3)cs2)cc1`, the Potency result in assay [1], in assay [2], in assay [3], in assay [4] and in assay [5] was “inactive” throughout.
In the case of `O=C(OCC(=O)N1CCCC1=O)c1cc(Cl)ccc1O`, the Potency entry in assay [1], in assay [2], in assay [3], in assay [4] and in assay [5] was “inactive” each time.
For the molecule `CS(=O)(=O)c1ccc2c(c1)sc1nc(=O)c(/C=C3/C=CC(=O)C(O)=C3)c(N)n12`, the Potency in assay [1] is 3.38 µM (active). The Potency result in assay [2], in assay [3], in assay [4] and in assay [5] was “inactive” throughout.
`Cc1cccnc1NC(=O)c1ccc(S(=O)(=O)N2CC(C)OC(C)C2)cc1` (stereo not given): the Potency result in assay [1], in assay [2], in assay [3], in assay [4] and in assay [5] was “inactive” in each case.
On to `Cc1cc(C)c(NC(=O)Cn2c(=O)n(Cc3ccc(C(=O)NCc4ccco4)cc3)c(=O)c3sccc32)c(C)c1`, for which the Potency in assay [1] was 75.7 µM (active). The Potency result in assay [2], in assay [3], in assay [4] and in assay [5] was “inactive” in each case.
For the molecule `Cc1ccc(-c2sc(-c3ccccc3)nc2CC(=O)Nc2ccccc2F)cc1`, the Potency entry in assay [1], in assay [2], in assay [3], in assay [4] and in assay [5] was “inactive” in each case.
